# Test results as given in PubChem BioAssay (EPA / NIEHS).
# Values joined by “and” are separate entries in the source; they are usually repeats but may differ in a detail not shown here. Equal values may be shown once. The source holds several records for some structures; these can differ, active in one and inactive in another. Active and inactive are the calls of the source. Rule for the calls: active = hit-call score of the fitted dose curve at least 0.9, where 1 is the maximum; inactive = score below 0.9.
# Assays:
# [1] = read-out: Monocyte Chemoattractant Protein-1 (MCP1), CCL2 (gene 6347); assay: BSK_LPS_MCP1: BioMAP Diversity Plus: LPS Assay for Monocyte Chemoattractant Protein-1 (MCP1) Biomarker Activity (AID 2283081); conditions: primary human HUVEC with PBMC; actives raise or lower the signal;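 for AC50: secreted MCP-1 protein quantified by ELISA in culture supernatant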
# Method in brief: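 Human umbilical vein endothelial cells co-cultured with PBMC, LPS-stimulated; secreted MCP-1 measured by ELISA 24 h after compound addition. Bidirectional curve fitting against DMSO baseline; SRB total-protein staining in parallel cultures for cytotoxicity.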
# [2] = BSK_LPS_PGE2: BioMAP Diversity Plus: LPS Assay for Prostaglandin E2 (PGE2) Biomarker Activity (AID 2283082); conditions: primary human HUVEC with PBMC; actives raise or lower the signal;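 for AC50: secreted prostaglandin E2 measured by ELISA in LPS-stimulated co-culture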
# Method in brief: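 HUVEC plus PBMC co-culture stimulated with LPS; secreted PGE2 quantified by ELISA 24 h after chemical dosing. Activity fitted bidirectionally against DMSO as negative control and baseline; parallel SRB total-protein staining served as cytotoxicity check.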
# [3] = read-out: Macrophage colony-stimulating factor (MCSF), CSF1 (gene 1435); assay: BSK_LPS_MCSF: BioMAP Diversity Plus: LPS Assay for Macrophage colony-stimulating factor (MCSF) Biomarker Activity (AID 2283083); conditions: primary human HUVEC with PBMC; actives raise or lower the signal
# Method in brief: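 HUVEC–PBMC co-culture, M-CSF measured by ELISA 24 h after chemical dosing. Fitted in both directions relative to DMSO as negative control; overt cytotoxicity assessed by SRB total-protein staining in parallel cultures.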
# [4] = read-out: Tissue Factor, F3 (gene 2152); assay: BSK_LPS_TissueFactor: BioMAP Diversity Plus: LPS Assay for Tissue Factor Biomarker Activity (AID 2283084); conditions: primary human HUVEC with PBMC; actives raise or lower the signal
# Method in brief: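 Human umbilical vein endothelial cells co-cultured with PBMC were dosed with compound. Cell-surface CD142 was measured by ELISA 24 h later. Activity was fitted bidirectionally against DMSO, with SRB total-protein staining in parallel cultures for cytotoxicity.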
# [5] = read-out: Tumor necrosis factor (Homo sapiens) (UniProt P01375); assay: BSK_LPS_TNFa: BioMAP Diversity Plus: LPS Assay for Tumour Necrosis Factor alpha (TNFa) Biomarker Activity (AID 2283085); conditions: primary human HUVEC with PBMC; actives raise or lower the signal
# Method in brief: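 Human umbilical vein endothelial cells co-cultured with PBMC were exposed to test chemical and TNFa measured by ELISA 24 h after dosing. Bidirectional curve fitting was done relative to DMSO as negative control and baseline.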
# [6] = read-out: Vascular cell adhesion molecule 1 (VCAM1), VCAM1 (gene 7412); assay: BSK_LPS_VCAM1: BioMAP Diversity Plus: LPS Assay for Vascular cell adhesion molecule 1 (VCAM1) Biomarker Activity (AID 2283086); conditions: primary human HUVEC with PBMC; actives raise or lower the signal
# Method in brief: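 Human umbilical vein endothelial cells co-cultured with peripheral blood mononuclear cells under LPS stimulation were exposed to test chemical for 24 h. VCAM-1 levels were then measured by ELISA, with bidirectional curve fitting relative to DMSO as negative control and baseline.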
# CD38, CD38 (gene 952) = assay: BSK_SAg_CD38: BioMAP Diversity Plus: SAg Assay for CD38 Biomarker Activity (AID 2283087); conditions: primary human HUVEC with PBMC; actives raise or lower the signal
# Method in brief: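 Fluorescence ELISA of cell-surface CD38 served as the read-out, with either increase or decrease fitted against DMSO controls. Cells were a human umbilical vein endothelium plus PBMC co-culture under SEB/TSST-1 stimulation, measured 24 h after dosing.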
# CD40, CD40 (gene 958) = assay: BSK_SAg_CD40: BioMAP Diversity Plus: SAg Assay for CD40 Biomarker Activity (AID 2283088); conditions: primary human HUVEC with PBMC; actives raise or lower the signal
# Method in brief: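 HUVEC plus PBMC co-culture, superantigen-activated, with CD40 read by ELISA 24 h after dosing. Curves fitted in both directions against DMSO. Overt cytotoxicity checked by parallel SRB total-protein staining.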
# CD69, CD69 (gene 969) = assay: BSK_SAg_CD69: BioMAP Diversity Plus: SAg Assay for CD69 Biomarker Activity (AID 2283089); conditions: primary human HUVEC with PBMC; actives raise or lower the signal
# Method in brief: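 ELISA, fluorescence read-out: CD69 on human umbilical vein endothelial cell + PBMC co-culture, 24 h post-dosing. Gain or loss of signal fitted bidirectionally against DMSO baseline.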
# [7] = read-out: Monocyte Chemoattractant Protein-1 (MCP1), CCL2 (gene 6347); assay: BSK_SAg_MCP1: BioMAP Diversity Plus: SAg Assay for Monocyte Chemoattractant Protein-1 (MCP1) Biomarker Activity (AID 2283090); conditions: primary human HUVEC with PBMC; actives raise or lower the signal
# Method in brief: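 MCP-1 levels in the endothelial–PBMC SAg co-culture were quantified by ELISA at 24 h post-dosing; both increases and decreases versus DMSO scored. Cytotoxicity monitored by SRB total protein in parallel cultures.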
# [8] = read-out: E-selectin (Homo sapiens) (UniProt P16581); assay: BSK_SAg_Eselectin: BioMAP Diversity Plus: SAg Assay for Eselectin Biomarker Activity (AID 2283091); conditions: primary human HUVEC with PBMC; actives raise or lower the signal
# Method in brief: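 Human umbilical vein endothelial cells co-cultured with peripheral blood mononuclear cells, SAg system. E-selectin is measured by ELISA 24 h after dosing and fitted bidirectionally against DMSO. Cytotoxicity is checked by SRB staining of parallel cultures.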
# [9] = read-out: Monokine induced gamma interferon (MIG), CXCL9 (gene 4283); assay: BSK_SAg_MIG: BioMAP Diversity Plus: SAg Assay for Monokine induced gamma interferon (MIG) Biomarker Activity (AID 2283092); conditions: primary human HUVEC with PBMC; actives raise or lower the signal
# Method in brief: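 ELISA readout of MIG/CXCL9; primary human umbilical vein endothelial cells co-cultured with peripheral blood mononuclear cells; 24 h post-dose; gain/loss fit vs DMSO baseline.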
# [10] = BSK_SAg_PBMCCytotoxicity: PBMC Cytotoxicity Assessment in the BioMAP Diversity Plus: SAg Assay (AID 2283093); conditions: primary human HUVEC with PBMC;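 note: PBMC viability measured as Alamar Blue reduction fluorescence at 546/580 nm; fitted both ways against DMSO so a hit may be loss or gain of signal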;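 for AC50: PBMC superantigen activated with SEB plus TSST-1 one hour after compound addition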
# Method in brief: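 Compound added to 75,000 PBMC/well for 1 h; SEB and TSST-1 then added at 20 ng/mL final each; 90 h incubation; Alamar Blue 6 h; read 546/580 nm ex/em. Activity fitted bidirectionally relative to DMSO baseline.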
# [11] = BSK_SAg_SRB: Viability Assessment in the BioMAP Diversity Plus: SAg Assay (AID 2283096); conditions: primary human HUVEC with PBMC;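 note: cells read one day after compound addition; hits may be either gain or loss of signal compared with DMSO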
# Method in brief: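 Total protein by sulforhodamine B staining, 24 h after dosing, in HUVEC–PBMC co-culture; DMSO-referenced bidirectional fitting.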
# [12] = read-out: Interleukin-8 (IL8), CXCL8 (gene 3576); assay: BSK_SAg_IL8: BioMAP Diversity Plus: SAg Assay for Interleukin-8 (IL8) Biomarker Activity (AID 2283094); conditions: primary human HUVEC with PBMC; actives raise or lower the signal
# Method in brief: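 Human umbilical vein endothelial cells co-cultured with peripheral blood mononuclear cells; IL-8 measured by ELISA 24 h after chemical dosing. Bidirectional concentration-response fitting used DMSO as negative control and activity baseline.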
# [13] = BSK_SAg_Proliferation: Cell Proliferation Assessment in the BioMAP Diversity Plus: SAg Assay (AID 2283095); conditions: primary human HUVEC with PBMC;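 note: relative cell number as total protein by SRB absorbance in sub-confluent culture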
# Method in brief: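 Human umbilical vein endothelial cells co-cultured with peripheral blood mononuclear cells; total protein measured by sulforhodamine B staining (0.1% SRB after 10% TCA fixation), absorbance at 560 nm, at 96 h. Bidirectional fit against DMSO baseline.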
# Tumor necrosis factor (Homo sapiens), sequence (P01375 whole entry, looked up): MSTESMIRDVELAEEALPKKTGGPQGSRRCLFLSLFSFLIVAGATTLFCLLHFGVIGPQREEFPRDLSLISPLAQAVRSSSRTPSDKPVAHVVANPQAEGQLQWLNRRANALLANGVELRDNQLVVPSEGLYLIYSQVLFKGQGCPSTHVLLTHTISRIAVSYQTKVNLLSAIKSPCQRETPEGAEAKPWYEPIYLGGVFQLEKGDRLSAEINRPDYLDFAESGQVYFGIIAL
# E-selectin (Homo sapiens), sequence (P16581 whole entry, looked up): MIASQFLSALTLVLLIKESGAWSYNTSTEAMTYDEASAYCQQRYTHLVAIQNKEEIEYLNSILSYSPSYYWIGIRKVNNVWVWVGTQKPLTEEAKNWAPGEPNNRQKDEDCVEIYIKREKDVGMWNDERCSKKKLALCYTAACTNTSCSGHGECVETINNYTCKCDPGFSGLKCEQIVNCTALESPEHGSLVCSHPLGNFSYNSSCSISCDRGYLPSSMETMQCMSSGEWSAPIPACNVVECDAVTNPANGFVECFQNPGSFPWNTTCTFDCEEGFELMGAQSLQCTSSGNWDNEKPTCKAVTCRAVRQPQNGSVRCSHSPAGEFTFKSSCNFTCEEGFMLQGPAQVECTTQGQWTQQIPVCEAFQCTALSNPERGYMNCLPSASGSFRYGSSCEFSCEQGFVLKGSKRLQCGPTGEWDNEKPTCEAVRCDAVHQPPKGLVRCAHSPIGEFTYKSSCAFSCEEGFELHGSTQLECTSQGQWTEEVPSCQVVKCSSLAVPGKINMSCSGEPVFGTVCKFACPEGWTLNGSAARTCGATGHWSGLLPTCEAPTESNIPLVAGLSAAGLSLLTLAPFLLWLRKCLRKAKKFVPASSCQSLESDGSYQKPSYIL
structure (smiles),measurement,setting,value
O=S(=O)(OCC(F)(F)F)C(F)(F)C(F)(F)C(F)(F)C(F)(F)F,AC50,[1],20.6 µM (active)
same,outcome,[1],inactive
same,outcome,[2],inactive
same,outcome,[3],inactive
same,AC50,[4],9.88 µM (active)
same,outcome,[4],inactive
same,AC50,[5],43.7 µM (active) and 16.3 µM (active)
same,outcome,[6],inactive
same,outcome,"CD38, CD38 (gene 952)",inactive
same,outcome,"CD40, CD40 (gene 958)",inactive
same,outcome,"CD69, CD69 (gene 969)",inactive
same,outcome,[7],inactive
same,outcome,[8],inactive
same,outcome,[9],inactive
same,outcome,[10],inactive
same,outcome,[11],inactive
OC(O)C(F)(F)C(F)(F)F,outcome,[1],inactive
same,outcome,[2],inactive
same,outcome,[3],inactive
same,outcome,[4],inactive
same,outcome,[5],inactive
same,outcome,[6],inactive
same,outcome,"CD38, CD38 (gene 952)",inactive
same,outcome,"CD40, CD40 (gene 958)",inactive
same,outcome,"CD69, CD69 (gene 969)",inactive
same,outcome,[7],inactive
same,outcome,[8],inactive
same,outcome,[9],inactive
same,outcome,[10],inactive
same,outcome,[12],inactive
same,outcome,[13],inactive
same,outcome,[11],inactive
NCC(F)(F)C(F)(F)C(F)(F)C(F)(F)C(F)(F)C(F)(F)F,AC50,[1],19.9 µM (active)
same,outcome,[1],inactive
same,outcome,[2],inactive
same,outcome,[3],inactive
same,outcome,[4],inactive
same,outcome,[5],inactive
same,outcome,[6],inactive
same,outcome,"CD40, CD40 (gene 958)",inactive
same,outcome,"CD69, CD69 (gene 969)",inactive
same,outcome,[7],inactive
same,outcome,[8],inactive
same,outcome,[9],inactive
same,outcome,[10],inactive
same,outcome,[11],inactive
FC(F)(F)C(F)(F)C(F)(F)C(F)(F)C(F)(F)C(F)(F)CC[Si](Cl)(Cl)Cl,AC50,[1],0.219 µM (active)
same,outcome,[1],inactive
same,outcome,[2],inactive
same,outcome,[3],inactive
same,outcome,[4],inactive
same,outcome,[5],inactive
same,outcome,[6],inactive
same,outcome,"CD40, CD40 (gene 958)",inactive
same,outcome,"CD69, CD69 (gene 969)",inactive
same,outcome,[7],inactive
same,outcome,[8],inactive
same,outcome,[9],inactive
same,outcome,[10],inactive
same,outcome,[12],inactive
same,outcome,[13],inactive
same,outcome,[11],inactive
C=CC(=O)OCC(F)(F)C(F)(F)C(F)(F)C(F)(F)C(F)(F)C(F)(F)C(F)(F)C(F)F,outcome,[1],inactive
same,AC50,[2],13.9 µM (active)
same,outcome,[2],inactive
same,outcome,[3],inactive
same,outcome,[4],inactive
same,outcome,[5],inactive
same,outcome,[6],inactive
same,outcome,"CD38, CD38 (gene 952)",inactive
same,AC50,"CD40, CD40 (gene 958)",18.1 µM (active)
same,outcome,"CD40, CD40 (gene 958)",inactive
same,outcome,"CD69, CD69 (gene 969)",inactive
same,outcome,[7],inactive
same,AC50,[8],30 µM (active)
same,outcome,[8],inactive
same,outcome,[9],inactive
same,AC50,[10],26.8 µM (active) and 16.6 µM (active)
same,outcome,[11],inactive
